S16 F2sN tox: toxic to S16 Pmp22-F2sN Schwann cells | S16 Pmp22-F2sN Schwann cells viability, CellTiter-Glo, 24 h | Potency, µM (titrated, usually from 57.5 µM), for the others: at the highest dose activity change, negative = cytotoxicity, actives largely listed as cytotoxic | 43,000 compounds, 0.48% hits | AID 1508642; note: % is set by controls: 0 for no effect and ±100 for the full control effect; nearly all actives have a fitted effect of over 65% in size
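S16 Schwann cells carrying the Pmp22-F2sN reporter, seeded in 1536-well format, were exposed to library compounds for 24 h at 37C. Viability was read as CellTiter-Glo luminescence after 15 min at room temperature.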
HTT prom inh: inhibits huntingtin promoter activity; HEK293 HTT promoter firefly luciferase reporter, 24 h; Potency, µM (titrated, usually from 57.5 µM), inactives show at the top dose activity change, negative = inhibition, most hits filed as inhibitors; 48,000 compounds, 0.93% hits; note: nearly all actives have a fitted effect of over 50% in size
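Firefly luciferase readout (Dual-Glo, 10 min RT) after 24 h, 37 °C compound exposure (final up to 57.5 uM) of HEK293 reporter cells cultured 24 h beforehand; PTC124 at 50 uM final as control inhibitor; activity scaled vehicle 0%, zero RLU -100%.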
PMP22 txn: PMP22 gene transcription modulation; AID 1508649; 43,000 compounds, 2% hits; S16 Pmp22-F2sN Schwann cells (luciferase reporters placed in the Pmp22 gene), FLuc/NLuc coincidence luminescence, 24 h; Potency, µM (doses to about 57.5 µM), for inactives: at the top dose activity change, negative = inhibition, actives largely listed as inhibitors; active = clear falling dose curves in both reporters; inconclusive = both reporters move, but less clearly or upward; inactive = either reporter flat; the % is the NLuc reporter signal; note: % is set by controls: 0 for no effect and ±100 for the full control effect
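qHTS, 1536-well. Cells seeded, compounds added by pin tool, 24 h 37C. Nano-Glo reagent 1 (lysis/FLuc), 10 min RT, read; Stop&Glo, 10 min RT, read NLuc.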
HTT-AS act: activates huntingtin-antisense promoter activity | HEK293 HTT-AS promoter firefly luciferase reporter, 24 h; response scale: percent change from vehicle, -100% = no light | Potency, µM (series often up to 57.5 µM), inactives show at the top dose activity change, positive = activation, usual class: activators | 48,000 compounds, 0.24% hits; note: nearly all actives have a fitted effect of over 55% in size
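Firefly luciferase readout (Dual-Glo, 10 min RT) after 24 h, 37 °C compound exposure (final up to 57.5 uM) of HEK293 reporter cells cultured 24 h beforehand; PTC124 at 50 uM final as control inhibitor; activity scaled vehicle 0%, zero RLU -100%.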
mTORC1 inh: mTORC1 pathway inhibition measured by phospho-rpS6; Tsc2-/- p53-/- MEF, phospho-rpS6 immunofluorescence/PI, 24 h; AID 493208; Potency, µM (highest dose often 38.3 µM), for the others: at the highest dose activity change, negative = inhibition, actives largely listed as inhibitors; 44,000 compounds, 0.78% hits;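 note: plate controls were DMSO for no effect and rapamycin for full effect; nearly all actives have a fitted effect of over 50% in size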
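Read-out: phospho-S6 Alexa-488 intensity over PI intensity per well, scored as % active cells using thresholds from rapamycin (7.5 nM) and DMSO controls. Tsc2-/-, p53-/- MEFs exposed to compound for 24 h; PI cell count recorded as viability.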
The depositor's hits bear a star; ? = inconclusive; / = no result shown; ! = not active in a repeat. Compounds with a hit are over-represented: about 3.6% of the library has one in this group of screens. Unless noted, calls come from the whole dose curve; as a rule, active = well fitted curve in the direction sought with a large enough effect; inconclusive = small, poorly fitted or top-dose-only effect, or another doubt; inactive = no such curve, though single readings can be large; an effect the other way counts as inactive or inconclusive. Potency is the fitted concentration of half-maximal effect.

SMILES | S16 F2sN tox | HTT prom inh | PMP22 txn | HTT-AS act | mTORC1 inh
O=C(Cc1ccc(-c2ccccc2)cc1)NCCS(=O)(=O)N1CCN(c2ccccc2)CC1 | -1.4% | ? | ? | -19.9% | 0.0%
O=C(C1CCN(c2ncnc3c2nc2n3CCCCC2)CC1)N1CCN(c2cccc(Cl)c2)CC1 | -27.6% | ? | ? | -47.8% | -10.4%
COc1ccc(-c2nc3ccccc3s2)cc1NC(C)=O | 0.0% | 63.0% | ? | 1.41µM* | 2.1%
CCOC(=O)Cn1c(=O)c2c(nc(N3CCOCC3)n2Cc2ccccc2)n(C)c1=O | 6.2% | 2.6% | -82.9% | -4.2% | 9.27µM*
CCc1ccc(S(=O)(=O)N(C(=O)Oc2ccccc2)c2ccc3oc(C)c(C(=O)OC)c3c2)cc1 | ? | 7.94µM* | ? | -90.7% | ?
COC(=O)c1c(C)oc2ccc(N(C(=O)c3ccncc3)S(=O)(=O)c3cc(C)c(C)cc3C)cc12 | ? | 12.6µM* | ? | -59.8% | ?
CCOc1cc(Cl)c(S(=O)(=O)n2cc(C)nc2CC)cc1Cl | ? | 15.8µM* | ? | -68.8% | -1.8%
CCN(Cc1ccccc1)C(=O)Cn1c(=O)n(-c2cccc(C)c2)c(=O)c2c1c1cc(OC)ccc1n2C | 17.2% | -11.9% | ? | -17.5% | 6.8%
CCC(C)S(=O)(=O)c1oc(-c2cccs2)nc1S(=O)(=O)c1ccccc1 (stereo not drawn) | 2.51µM* | ? | 1.39µM* | -93.6% | 1.17µM*
Fc1ccc(N2CCN(c3ncnc4c3nc3n4CCCCC3)CC2)cc1 | 0.8% | 2.82µM* | ? | -43.5% | 4.0%
CCOC(=O)C(CC)Sc1ncnc2sc3c(c12)CCCC3 (stereo not drawn) | 1.9% | -20.2% | ? | -28.8% | -15.6%
Cc1ccc(S(=O)(=O)c2nc(-c3cccs3)oc2SCC(=O)Nc2cc(C)cc(C)c2)cc1 | 0.8% | ? | ? | -26.4% | 20.7µM*
Cc1ccc(CSc2nnc(-n3c(=O)c(C#N)cc4c(=O)n5cccc(C)c5nc43)s2)cc1 | 3.2% | -17.2% | ? | -10.6% | -2.9%
COc1ccc(Cc2ccc(NC(N)=O)cc2)cc1-c1cccc(Cl)c1 | / | -2.1% | / | -30.7% | /
CCC1CN(C(=O)NCc2ccc(C)cc2)c2ccccc2O1 (stereo not drawn) | 3.1% | -14.6% | 1.5% | -15.7% | -21.5%
Cc1ccc(NC(=O)c2c(Nc3ccccc3C)sc(C(=O)c3ccccc3)c2N)cc1 | ? | ? | ? | -17.1% | -14.1%
CCOc1ccc(-c2nc(CSCC(=O)NCc3ccc(C)cc3)c(C)o2)cc1 | -10.9% | 7.08µM* | -0.1% | -77.3% | -6.6%
CCc1ccccc1NC(=O)Cn1c(=O)c2cccn2c2ccc(F)cc21 | 5.7% | -10.7% | -4.3% | -8.6% | -8.1%
CCC1CN(C(=O)NCc2ccc(F)cc2)c2cc(C)ccc2O1 (stereo not drawn) | 7.7% | -9.8% | -1.5% | -14.9% | 20.7µM*
COC(=O)Nc1ccc(-c2nc(N3CCOCC3)c3cnn(C4CCN(C(=O)OC)CC4)c3n2)cc1 | / | -30.8% | / | -44.0% | /
N#Cc1ccc(Oc2ccc3c(c2)COB3O)cc1 | / | -0.7% | / | 0.2% | /
CC1(C)SCCN(S(=O)(=O)c2ccc(OCC#CCO)cc2)[C@@H]1C(=O)NO | / | 2.0% | / | -2.3% | /
Cc1ccc(-n2c(=O)c3ccc(C(=O)NCc4ccco4)cc3n(Cc3ccc(Cl)cc3)c2=O)cc1 | ? | -18.1% | ? | -17.3% | 11.7µM*
CC(C)Oc1ccc(C(=O)N[C@H](CNC(=O)CN(C)C)Cc2ccc(-c3cn4cccc([C@H](C)O)c4n3)cc2)cc1Cl | / | -19.3% | / | -32.1% | /
Cc1ccccc1-c1noc(-c2cc3ccccc3oc2=O)n1 | 9.9% | 109.6% | ? | 2.51µM* | 5.4%
SMILES | S16 F2sN tox | HTT prom inh | PMP22 txn | HTT-AS act | mTORC1 inh
O=C(CSc1nnc2[nH]c(=O)cc(-c3ccccc3)n12)Nc1cc(C(F)(F)F)ccc1Cl | -6.2% | 36.4% | ? | 17.8µM* | -6.7%
CCN(CC)c1ccc(C(=C2C=CC(=[N+](CC)CC)C=C2)c2cc(S(=O)(=O)O)ccc2S(=O)(=O)[O-])cc1 | / | ? | / | -55.8% | /
Clc1ccc(N2CCN(c3ncnc4c3nc3n4CCCC3)CC2)cc1 | ? | 1.41µM* | 14.1µM* | -89.9% | -5.9%
CCOc1ccc(-c2nc(CSCC(=O)NCCc3ccc(OCC)c(OCC)c3)c(C)o2)cc1 | -11.8% | 14.1µM* | ? | -48.5% | 0.1%
O=C(C1CCN(c2ncnc3c2nc2n3CCCCC2)CC1)N1CCN(c2ccc(Cl)cc2)CC1 | 1.1% | -9.7% | -24.3% | -10.6% | 2.1%
COc1ccc(NC(=O)c2c(NCc3ccc(C)o3)sc3c2CCC(C)C3)c(OC)c1 (stereo not drawn) | ? | ? | ? | -23.3% | ?
COc1ccc(-c2nc3ccccc3s2)cc1NC(=O)c1cccc([N+](=O)[O-])c1C | -0.8% | 71.0% | ? | 2µM* | -1.5%
Cc1cccc(NC(=O)CSc2nnc(-c3cccs3)o2)c1 | -7.3% | 89.3% | 5.6% | 25.1µM* | -7.5%
O=c1c(-c2ccc(O)cc2)coc2cc(O)ccc12 | / | 0.4% | / | ? | /
CCOc1ccn(-c2ccc(F)cc2)c(=O)c1C(=O)Nc1ccc(Oc2ccnc(N)c2Cl)c(F)c1 | / | -9.3% | / | -16.3% | /
O=C(Cn1nc(C(F)(F)F)c2c1CCCC2)Nc1ccc(Br)cc1 | -14.8% | ? | ? | -46.1% | -2.4%
Cc1cccc(NC(=O)N2CCc3c(sc4c3CCCC4)C2c2ccc(F)cc2)c1 (stereo not drawn) | -22.4% | ? | -14.3% | -24.4% | 8.2%
CCOC(=O)c1c(NC(=O)c2ccc(S(=O)(=O)N(CC(C)C)CC(C)C)cc2)sc2c1CCN(CC)C2 | ? | ? | ? | -21.6% | 8.1%
CCCCNC(=O)c1nn(-c2ccc(C)cc2)c(=O)c2c1c1ccccc1n2C | 15.8µM* | -26.8% | -20.5% | -4.8% | 0.7%
C[N+]1(C)[C@@H]2CC(OC(=O)[C@H](CO)c3ccccc3)C[C@H]1[C@H]1O[C@@H]12 (stereo partly drawn) | / | 20.6% | / | 14.2% | /
COc1ccc(-c2cn3nc(SCC(=O)Nc4ccccc4F)ccc3n2)cc1 | 4.0% | 3.98µM* | 5.7% | -91.8% | 6.2%
COc1ccc(OC)c(NC(=O)CSC2=Nc3ccccc3C3=NC(CCC(=O)NCc4ccccc4)C(=O)N23)c1 (stereo not drawn) | ? | -16.1% | 12µM* | 6.8% | -0.6%

High-throughput results from PubChem.
